# Results filed as inconclusive are left out. Where a call stands in place of a potency, no number is given. Active and inactive are the calls of the source. The call rests on the fitted dose curve; in most records, active means well fitted inhibition curve with a large enough effect; inconclusive means small, poorly fitted or top-dose-only effect; inactive means flat fitted curve, though single readings scatter.
# Assay: Cytometry Cell-Based qHTS for Inhibitors of the mTORC1 Signaling Pathway in MEF cells (AID 2668)
# Settings: mTORC1 pathway readout; series mostly up to 38.3 µM
# Text: NIH Molecular Libraries Probe Production Centers Network [MLPCN]
# NIH Chemical Genomics Center [NCGC]
# Assay Submitter (PI): Blenis, John; Hoffman, Greg; Harvard University
# NCGC Assay Overview: The mammalian target of rapamycin (mTOR) is an intracellular serine/threonine kinase Aberrant regulation of mTOR signaling plays a causative role in a number of human diseases, including cancer, benign tumors such as lymphangioleiomyomatosis (LAM) and Tuberous Sclerosis Complex (TSC), and metabolic diseases such as diabetes and obesity. This project aims to identify inhibitors of ribosomal protein S6 (rpS6) phosphorylation. The phosphorylation of rpS6 is a key event downstream of mTOR activation. The assay uses a phospho-specific antibody of phospho-rpS6 to detect inhibitors of mTOR activation. Mutations in the Tsc1 and Tsc2 genes are the underlying genetic lesions responsible for TSC, causing constitutive activation of the mTORC1 pathway and leading to profound effects on cell metabolism. Aberrant metabolism in cancer has recently received significant attention as a target to develop therapeutic agents in the treatment of cancer.1 As Tsc2-/- cells have lost the ability to respond to energy and growth factor deprivation, these cells are unable to properly down regulate cellular biosynthetic processes in response to metabolic stress, and are thus extremely sensitive to glucose deprivation-induced death.2 A central goal of this project is to explore the unique cell survival and metabolic properties of cells with Tsc1 or Tsc2 by screening for compounds that selectively target the Tsc2-/- MEFs by screening both Tsc2-/- and WT MEF cell lines. We hope to better understand these aspects of TSC physiology in order to exploit them for therapeutic benefit.
# NCGC Acumen Assay Protocol:
# For quantitative high throughput analysis of mTORC1 signaling, we developed a cell-based assay for immuno-fluorescence based detection of rpS6 phosphorylation on the Acumen Explorer that will be used a platform for the primary small molecule screen. Mouse embryonic fibroblasts (MEFs) are cultured in 1536-well plates using DMEM + 10% FBS. Twenty-four hrs after plating, test compounds (solubilized in DMSO) are delivered and incubated with the cells for 24 hrs at 37 degree Celsius. Following the incubation, media with compound is aspirated and the cells are fixed in 4% paraformaldehyde (PFA) containing PBS + 0.2% TX-100. Next, PFA is aspirated, cells are washed two times with PBS plus 0.2% TX-100 and the cells are blocked for 1 hr at room temperature (blocking buffer: LiCOR Blocking Buffer plus 0.2% TX-100). This is followed by aspiration and staining with Alexa-488 conjugated-phospho-rpS6 Ser235/236 antibody for 2 hours at room temperature (Cell Signaling Technology # 4803, 1:50 dilution in blocking buffer). Cells are washed two times with PBS plus 0.2% TX-100, and stained with 10 uM propidium iodide (PI) for 20-25 minutes for cell number measurement (1:500 dilution of Hoescht staining is also added for IN Cell imaging). The plates are scanned on the Acumen Explorer laser scanning instrument (TTP Labtech) using the 488nm laser for simultaneous excitation of the Alexa-488 and PI. The fluorescence emission from the Alexa-488 conjugated rpS6 phospho-235/236 antibody staining is selected using a […] band pass filter. Fluorescence emission from the PI stain is selected using a 575-640 nm band pass filter. The normalized phospho-S6 staining is calculated as the ratio of the integrated Alexa 488 intensity divided by the integrated PI intensity for the single concentration rapamycin control (7.5 nM) and DMSO columns. […] Inhibition of the pathway is defined based on the normalized phospho-S6 intensity in rapamycin treated cells. […]
# Potency means the concentration at half of the fitted maximal effect.
row,Compound,Potency
1,C[C@H](Cc1ccc2c(c1)OC(C(=O)O)(C(=O)O)O2)NC[C@H](O)c1cccc(Cl)c1,inactive
2,NCCc1ccc(S(=O)(=O)F)cc1,inactive
3,NNC(N)=O,inactive
4,C[N+](C)(C)CC#CCN1CCCC1=O,inactive
5,NCC(CP(=O)(O)O)c1ccc(Cl)cc1 (stereo not given),inactive
6,C[N+]1(C)C2CCC1CC(OC(=O)c1c[nH]c3ccccc13)C2 (stereo not given),inactive
7,NCCc1c[nH]c2ccc(C(N)=O)cc12,inactive
8,c1ccc2cc(CC3=NCCN3)ccc2c1,inactive
9,CCOC(=O)c1ncn2c1[C@@H]1CCCN1C(=O)c1cc(OC)ccc1-2,inactive
10,Clc1cc(I)cc(Cl)c1NC1=NCCN1,inactive
11,CC(C)[C@@]1(NC(=O)[C@@H]2C[C@@H]3c4cccc5[nH]cc(c45)C[C@H]3N(C)C2)O[C@@]2(O)[C@@H]3CCCN3C(=O)[C@H](Cc3ccccc3)N2C1=O,inactive
12,CC(Cc1ccc(OCC(=O)O)cc1)NCC(O)c1cccc(Cl)c1 (stereo not given),inactive
13,OCc1cnc[nH]1,inactive
14,N#C/C(=C/c1ccc(O)c(O)c1)C(N)=S,inactive
15,Clc1ccc(N2CC3CCC(C2)N3)nn1,inactive
16,CCN1C[C@@]2(COC)C3[C@@H](OC)C4[C@@H]1C3([C@@H]1C[C@]3(O)[C@H](OC(=O)c5ccccc5)[C@@H]1[C@]4(OC(C)=O)[C@@H](O)[C@@H]3OC)[C@H](OC)C[C@H]2O,inactive
17,C/C(O)=C(\C#N)C(=O)Nc1cc(Br)ccc1Br,inactive
18,CC(C)(C)c1o[nH]c(=O)c1CC(N)C(=O)O (stereo not given),inactive
19,CC(C)(O)[C@@H]1C2OC(=O)[C@@H]1[C@]1(O)C[C@H]3O[C@]34C(=O)O[C@H]2[C@]14C (tested in a mixture with another compound),inactive
20,NC(C(=O)O)c1cc(=O)[nH]o1 (stereo not given),inactive

row,Compound,Potency
1,C[C@]12Cc3cn4c(nc3C=C1CCC1C2CC[C@@]2(C)[C@H]1CC[C@@]2(O)C#N)nc1ccccc14 (stereo not given in full),inactive
2,CC(C)NP(=O)(NC(C)C)OP(=O)(NC(C)C)NC(C)C,inactive
3,CC12NC(Cc3ccccc31)c1ccccc12 (stereo not given),inactive
4,C#CCN[C@H](C)Cc1ccccc1,inactive
5,Cc1o[nH]c(=O)c1CC(N)C(=O)O (stereo not given),inactive
6,COc1ccc2c(c1)[C@@]13CCCC[C@H]1[C@@H](C2)NCC3,inactive
7,COc1ccc(CNC(=O)/C=C/c2ccc3[nH]cc(CCN(C)C)c3c2)cc1,inactive
8,CCCN(CCC)[C@@H]1CCc2cccc(O)c2C1,inactive
9,CC(=O)NBr,inactive
10,COc1ccc2c(c1)C13CCCCC1C(C2)N(C)CC3 (stereo not given),inactive
11,COc1ccc2[nH]cc(CCN)c2c1,inactive
12,CCCC[N+]1(C)C2CC(OC(=O)[C@H](CO)c3ccccc3)CC1C1OC12 (stereo not given in full),inactive
13,COc1cc(CC(C)N)c(OC)cc1I (stereo not given),inactive
14,CN1CCC(c2c[nH]c3ccc(O)cc23)CC1,inactive
15,N#CCCN,inactive
16,NC(=O)CI,inactive
17,N[C@@H](Cn1ccc(=O)[nH]c1=O)C(=O)O,inactive
18,CC(C)(C)c1cc(C=C(C#N)C#N)cc(C(C)(C)C)c1O,4.14 µM (active)
19,C=CCN1C[C@@H](C)N([C@H](c2ccc(C(=O)N(CC)CC)cc2)c2cccc(OC)c2)C[C@@H]1C,inactive
20,CCCN(CCC)C1CCc2cccc(O)c2C1 (stereo not given),inactive

# — PubChem BioAssay (NCATS)
